Read-out in assay [1]: Protein phosphatase 2A (PPP2R4), PTPA (gene 5524)
The assay can be described thus: LTEA_HepaRG_PPP2R4: Life Technologies and Expression Analysis (LTEA) Assay for Protein phosphatase 2A (PPP2R4) using HepaRG (AID 2283522). The conditions noted are these: mRNA level, 48 h; actives raise or lower the signal. The method in brief:
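Expression was quantified by Fluidigm qRT-PCR normalised to three housekeeping genes after 48 h treatment. Human HepaRG cells received an 8-point series from 100 µM downward by half-logs, in duplicate with 0.5% DMSO vehicle and 1 mM phenobarbital as induction control.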

Read-out in assay [2]: solute carrier (SLC22A1), SLC22A1 (gene 6580)
The assay can be described thus: LTEA_HepaRG_SLC22A1: Life Technologies and Expression Analysis (LTEA) Assay for solute carrier (SLC22A1) using HepaRG (AID 2283524).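 For AC50: differentiated human HepaRG liver cells in serum-free induction medium.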 The conditions noted are these: mRNA level, 48 h; actives raise or lower the signal. The method in brief: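 qRT-PCR readout (TaqMan, Fluidigm arrays) of SLC22A1 transcript, normalized to three housekeeping genes; bidirectional curve fit relative to 0.5% DMSO vehicle. Differentiated human HepaRG cells, 48 h chemical exposure, top concentration 100 uM, half-log steps, eight points.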

Read-out in assay [3]: Pyruvate Dehydrogenase Kinase 4 (PDK4), PDK4 (gene 5166)
The assay can be described thus: LTEA_HepaRG_PDK4: Life Technologies and Expression Analysis (LTEA) Assay for Pyruvate Dehydrogenase Kinase 4 (PDK4) using HepaRG (AID 2283525). The note with it: mRNA level, 48 h; actives raise or lower the signal. In a few lines:
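HepaRG (human liver line), 48 h chemical exposure, 8-pt half-log CRC top 100 uM, 0.5% DMSO vehicle, duplicates. Readout: TaqMan qRT-PCR of PDK4 mRNA, housekeeping-normalized; gain/loss fit relative to DMSO baseline.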

Read-out in assay [4]: NAD(P)H dehydrogenase [quinone] 1 (NQO1), NQO1 (gene 1728)
The assay can be described thus: LTEA_HepaRG_NQO1: Life Technologies and Expression Analysis (LTEA) Assay for NAD(P)H dehydrogenase [quinone] 1 (NQO1) using HepaRG (AID 2283526). The note with it: mRNA level, 48 h; actives raise or lower the signal. In a few lines:
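NQO1 transcript induction or loss measured by TaqMan qRT-PCR, referenced to three housekeeping genes and fitted bidirectionally against 0.5% DMSO. HepaRG cultures exposed 48 h, duplicate, eight-point half-log series, top 100 uM.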

Read-out in assay [5]: Nuclear factor erythroid 2-related factor 2 (Homo sapiens) (UniProt Q16236)
The assay can be described thus: LTEA_HepaRG_NFE2L2: Life Technologies and Expression Analysis (LTEA) Assay for Nuclear factor erythroid 2-related factor 2 (NFE2L2) Transcription Factor using HepaRG (AID 2283527).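 Note: TaqMan qRT-PCR transcript level normalised to ACTB GAPDH and POLR2A housekeeping genes.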 The conditions noted are these: mRNA level, 48 h; actives raise or lower the signal. The method in brief:
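HepaRG, 48 h dosing, 8-pt half-log series from 100 uM in 0.5% DMSO, duplicates. Read-out: NFE2L2 mRNA by qRT-PCR (ACTB/GAPDH/POLR2A normalization). Bidirectional curve fit vs DMSO baseline.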

Read-out in assay [6]: succinate dehydrogenase complex iron sulfur subunit B (SDHB), SDHB (gene 6390)
The assay can be described thus: LTEA_HepaRG_SDHB: Life Technologies and Expression Analysis (LTEA) Assay for succinate dehydrogenase complex iron sulfur subunit B (SDHB) using HepaRG (AID 2283528). The conditions noted are these: mRNA level, 48 h; actives raise or lower the signal. In a few lines: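 HepaRG cells (~100,000/well, plated 48 h) exposed in duplicate for 48 h in serum-free induction medium to 8-point half-log series from 100 uM in 0.5% DMSO; mRNA by qRT-PCR normalised to ACTB, GAPDH, POLR2A; bidirectional fit versus DMSO.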

Read-out in assay [7]: Signal transducer and activator of transcription 3 (Homo sapiens) (UniProt P40763)
The assay can be described thus: LTEA_HepaRG_STAT3: Life Technologies and Expression Analysis (LTEA) Assay for Signal transducer and activator of transcription (STAT3) using HepaRG (AID 2283529). The conditions noted are these: mRNA level, 48 h; actives raise or lower the signal. The method in brief:
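HepaRG, 48 h exposure, 8-pt half-log series (top 100 uM), 0.5% DMSO vehicle, duplicates. Readout: STAT3 transcript by Fluidigm qRT-PCR, housekeeping-normalized; bidirectional fit vs DMSO baseline.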

Read-out in assay [8]: solute carrier (SLCO1B1), SLCO1B1 (gene 10599)
The assay can be described thus: LTEA_HepaRG_SLCO1B1: Life Technologies and Expression Analysis (LTEA) Assay for solute carrier (SLCO1B1) using HepaRG (AID 2283530). The note with it: mRNA level, 48 h; actives raise or lower the signal. In a few lines: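 HepaRG, serum-free induction medium, 48 h dosing, 8-pt half-log from 100 uM, 0.5% DMSO vehicle, duplicates. Readout: SLCO1B1 mRNA, qRT-PCR, ACTB/GAPDH/POLR2A normalization; up or down fit vs DMSO.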

Read-out in assay [9]: sulfotransferase 2A1 (SULT2A1), SULT2A1 (gene 6822)
Briefly: LTEA_HepaRG_SULT2A1: Life Technologies and Expression Analysis (LTEA) Assay for sulfotransferase 2A1 (SULT2A1) using HepaRG (AID 2283531). The note with it: mRNA level, 48 h; actives raise or lower the signal. In a few lines:
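Transcript levels of SULT2A1, quantified by qRT-PCR and normalized to three housekeeping genes, serve as the readout. Human HepaRG cultures receive test chemicals for 48 h at up to 100 uM in half-log steps, with 0.5% DMSO vehicle.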

Read-out in assay [10]: Transforming Growth Factor (TGFA), TGFA (gene 7039)
Briefly: LTEA_HepaRG_TGFA: Life Technologies and Expression Analysis (LTEA) Assay for Transforming Growth Factor (TGFA) using HepaRG (AID 2283532). The conditions noted are these: mRNA level, 48 h; actives raise or lower the signal. In a few lines:
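qRT-PCR read-out of TGFA transcript, normalized to three housekeeping genes, fitted bidirectionally against 0.5% DMSO baseline. Human HepaRG cultures received chemicals for 48 h at eight half-log concentrations, top 100 uM.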

Read-out in assay [11]: Transforming Growth Factor (TGFB1), TGFB1 (gene 7040)
Briefly: LTEA_HepaRG_TGFB1: Life Technologies and Expression Analysis (LTEA) Assay for Transforming Growth Factor (TGFB1) Transporter using HepaRG (AID 2283533). The conditions noted are these: mRNA level, 48 h; actives raise or lower the signal. The method in brief: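 HepaRG, 48 h post-plating, switched to serum-free induction medium; chemicals 100 uM top, half-log, 8 pts, 0.5% DMSO, dup; 48 h exposure; RNA → Fluidigm TaqMan qRT-PCR; norm ACTB/GAPDH/POLR2A; bidirectional fit vs DMSO.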

Read-out in assay [12]: TIMP1, TIMP1 (gene 7076)
The assay can be described thus: LTEA_HepaRG_TIMP1: Life Technologies and Expression Analysis (LTEA) Assay for TIMP1 using HepaRG (AID 2283534). The conditions noted are these: mRNA level, 48 h; actives raise or lower the signal. In a few lines: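 Readout is TIMP1 mRNA level measured by qRT-PCR and normalized to three housekeeping genes. Human HepaRG cells were treated for 48 h in duplicate at eight concentrations up to 100 uM (0.5% DMSO); gain or loss fitted against DMSO.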

Read-out in assay [13]: Thyroid Hormone Responsive (THRSP), THRSP (gene 7069)
The assay can be described thus: LTEA_HepaRG_THRSP: Life Technologies and Expression Analysis (LTEA) Assay for Thyroid Hormone Responsive (THRSP) using HepaRG (AID 2283536). The note with it: mRNA level, 48 h; actives raise or lower the signal. In a few lines: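 qRT-PCR read-out (Fluidigm TaqMan), housekeeping-normalized (ACTB/GAPDH/POLR2A). HepaRG, 48 h chemical exposure, 8-pt half-log series from 100 uM in 0.5% DMSO, duplicates. Bidirectional curve fit vs 0.5% DMSO baseline.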

Read-out in assay [14]: Cellular tumor antigen p53 (Homo sapiens) (UniProt P04637)
The assay can be described thus: LTEA_HepaRG_TP53: Life Technologies and Expression Analysis (LTEA) Assay for Tumor Protein P53 (TP53) using HepaRG (AID 2283537). The conditions noted are these: mRNA level, 48 h; actives raise or lower the signal. In a few lines: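 Differentiated HepaRG cells in serum-free induction medium exposed 48 h in duplicate to 8 half-log concentrations, top 100 uM, 0.5% DMSO. TP53 mRNA by TaqMan qRT-PCR (Fluidigm), normalized to ACTB, GAPDH, POLR2A; fitted bidirectionally versus DMSO.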

Read-out in assay [15]: UDP glucuronosyltransferase (UGT1A1), UGT1A1 (gene 54658)
The assay can be described thus: LTEA_HepaRG_UGT1A1: Life Technologies and Expression Analysis (LTEA) Assay for UDP glucuronosyltransferase (UGT1A1) using HepaRG (AID 2283538). The note with it: mRNA level, 48 h; actives raise or lower the signal. The method in brief:
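UGT1A1 transcript level, measured by qRT-PCR with three housekeeping genes for normalization, after 48 h treatment of human HepaRG cells (0.5% DMSO, duplicates, up to 100 uM, half-log steps, 8 points). Curves fit both directions against DMSO baseline.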

Read-out in assay [16]: Tumor necrosis factor receptor 1 (TNFRSF1A), TNFRSF1A (gene 7132)
The assay can be described thus: LTEA_HepaRG_TNFRSF1A: Life Technologies and Expression Analysis (LTEA) Assay for Tumor necrosis factor receptor 1 (TNFRSF1A) using HepaRG (AID 2283535). The conditions noted are these: mRNA level, 48 h; actives raise or lower the signal. The method in brief:
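Read-out is TNFRSF1A transcript level by TaqMan qRT-PCR, normalized to three housekeeping genes, scored as gain or loss of signal versus 0.5% DMSO. Human HepaRG cells received test chemicals for 48 h at up to 100 uM (half-log series).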

A short description of assay [17]: LTEA_HepaRG_LDH_cytotoxicity: Cytotoxicity Assessment in the Life Technologies and Expression Analysis (LTEA) Assay (AID 2283563; active = hit-call score of the fitted dose curve at least 0.9, where 1 is the maximum;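 for AC50: LDH activity released into spent culture medium as a marker of cell death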). The method in brief:
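Cells were thawed and plated for 48 h. Medium was then replaced with serum-free induction medium. Chemicals (8 half-log points, maximum 100 uM, 0.5% DMSO) were added in duplicate for 48 h, after which spent medium was assayed for LDH.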

Active and inactive are the calls of the source. Rule for the calls, unless noted: active = hit-call score of the fitted dose curve at least 0.9, where 1 is the maximum; inactive = score below 0.9.

Sequence of Cellular tumor antigen p53 (Homo sapiens) (P04637 whole entry, looked up): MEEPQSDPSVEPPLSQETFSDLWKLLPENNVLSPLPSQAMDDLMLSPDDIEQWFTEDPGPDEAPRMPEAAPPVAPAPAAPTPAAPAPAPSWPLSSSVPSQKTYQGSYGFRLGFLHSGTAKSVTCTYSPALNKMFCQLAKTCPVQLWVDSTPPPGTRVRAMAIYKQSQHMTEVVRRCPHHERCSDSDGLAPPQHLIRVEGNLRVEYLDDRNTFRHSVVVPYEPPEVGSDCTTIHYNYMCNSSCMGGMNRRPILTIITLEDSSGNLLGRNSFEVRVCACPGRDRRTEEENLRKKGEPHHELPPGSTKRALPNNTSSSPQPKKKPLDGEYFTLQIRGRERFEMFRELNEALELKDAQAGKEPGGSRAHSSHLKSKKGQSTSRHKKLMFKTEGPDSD
Sequence of Nuclear factor erythroid 2-related factor 2 (Homo sapiens) (Q16236 whole entry, looked up): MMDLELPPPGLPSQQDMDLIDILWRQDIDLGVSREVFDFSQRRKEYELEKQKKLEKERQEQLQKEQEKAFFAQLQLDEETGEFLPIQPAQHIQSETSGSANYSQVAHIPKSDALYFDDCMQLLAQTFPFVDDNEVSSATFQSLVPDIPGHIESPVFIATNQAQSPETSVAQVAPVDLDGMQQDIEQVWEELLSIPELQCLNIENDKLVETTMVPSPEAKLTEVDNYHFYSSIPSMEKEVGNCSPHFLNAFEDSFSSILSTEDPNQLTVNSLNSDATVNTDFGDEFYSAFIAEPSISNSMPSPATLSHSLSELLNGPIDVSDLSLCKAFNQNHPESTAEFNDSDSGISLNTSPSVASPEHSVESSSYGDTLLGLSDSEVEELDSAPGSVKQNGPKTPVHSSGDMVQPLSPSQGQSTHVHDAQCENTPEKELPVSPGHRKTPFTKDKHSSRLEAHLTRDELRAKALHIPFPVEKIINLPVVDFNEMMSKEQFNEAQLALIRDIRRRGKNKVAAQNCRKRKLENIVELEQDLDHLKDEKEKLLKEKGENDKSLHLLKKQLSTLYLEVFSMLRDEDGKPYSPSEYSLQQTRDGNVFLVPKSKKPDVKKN
Sequence of Signal transducer and activator of transcription 3 (Homo sapiens) (P40763 whole entry, looked up): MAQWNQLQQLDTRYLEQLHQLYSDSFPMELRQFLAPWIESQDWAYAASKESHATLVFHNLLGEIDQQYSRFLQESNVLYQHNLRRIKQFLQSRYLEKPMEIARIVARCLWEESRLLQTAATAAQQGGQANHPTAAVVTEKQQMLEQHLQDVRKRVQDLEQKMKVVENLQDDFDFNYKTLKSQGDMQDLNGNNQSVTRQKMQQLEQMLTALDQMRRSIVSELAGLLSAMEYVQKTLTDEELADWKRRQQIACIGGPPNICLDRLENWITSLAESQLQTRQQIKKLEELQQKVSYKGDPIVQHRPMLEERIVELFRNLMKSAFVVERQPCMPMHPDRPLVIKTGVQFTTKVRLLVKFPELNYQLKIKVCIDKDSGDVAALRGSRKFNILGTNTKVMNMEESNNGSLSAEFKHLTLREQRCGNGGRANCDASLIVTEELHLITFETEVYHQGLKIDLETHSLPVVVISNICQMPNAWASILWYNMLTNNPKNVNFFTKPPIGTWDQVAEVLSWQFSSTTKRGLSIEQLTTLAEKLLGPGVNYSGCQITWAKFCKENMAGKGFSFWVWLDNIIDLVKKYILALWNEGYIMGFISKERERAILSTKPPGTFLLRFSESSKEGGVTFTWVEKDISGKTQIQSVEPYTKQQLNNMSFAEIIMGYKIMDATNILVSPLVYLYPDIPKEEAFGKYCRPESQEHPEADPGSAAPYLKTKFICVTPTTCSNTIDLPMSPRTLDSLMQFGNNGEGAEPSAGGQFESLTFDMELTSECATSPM

Consider `CNC(=O)Oc1cccc(N=CN(C)C)c1`, for which the compound was classed as inactive in assay [1], in assay [2], in assay [3], in [4], in [5] and in assay [6]. For the same compound, the compound was called inactive in assay [7], in assay [8], in [9], in [10], in assay [11] and in assay [12]. Also, the compound was called inactive in assay [13], in assay [14] and in assay [15].

Usually AC50 stands for the concentration at which the activity in the assay is half-maximal. In the case of `CNC(=O)Oc1ccccc1OC(C)C`, the compound was called inactive in assay [1], in assay [2], in [3], in assay [4], in [5] and in [6]. Besides, the result in assay [7], in assay [8], in assay [10], in assay [11], in assay [12] and in assay [16] was inactive. Moreover, the outcome in [13], in assay [14] and in [17] was inactive. Further, the AC50 in [15] was 0.633 µM (active).

For `CCOCN(C(=O)CCl)c1c(C)cccc1CC`, the result in assay [1], in assay [4], in assay [5], in assay [6], in [7] and in [10] was inactive. For the same compound, the result in [11], in assay [12], in assay [14] and in [15] was inactive. Moreover, the AC50 in assay [2] was 81.1 µM (active); in [3], 50 µM (active); in assay [8], 81.3 µM (active); in assay [9] it was 83.8 µM (active); in assay [13], 9.92 µM (active); in [17], 76 µM (active).

The values are drawn from PubChem BioAssay (EPA / NIEHS).
